The entries come from a sample that favours hits as a whole.
Eya2 inh – blocks the phosphatase activity of human Eya2. O00167. recombinant Eya2, OMFP fluorescence dephosphorylation (OMFP is methylfluorescein phosphate). Potency, µM (highest dose often 76.9 µM), inactives show at the top dose activity, negative = inhibition, hits mostly inhibitors. 330,000 compounds, 0.006% hits. AID 488837; also: potency is read from the fitted curve at half-maximal effect
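Eya2 protein (added as 0.2 uM solution) was preincubated with compound for 10 min at ambient temperature in 50 mM HEPES pH 7.5, 50 mM NaCl, 5 uM MgCl2, 0.05% BSA, 1 mM DTT. OMFP (added at 50 uM) then reacted 10 min; fluorescence read at 485/525 nm.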
Anesthetic bind – binds horse apoferritin like a general anesthetic; apoferritin/1-aminoanthracene competitive binding, fluorescence; Potency, µM (highest dose often 77.5 µM), for the others: at the highest dose activity change, negative = displacement, usual class: inhibitors; AID 485281; P02791; 350,000 compounds, 0.074% hits; also: potency is read from the fitted curve at half-maximal effect; nearly all actives have a fitted effect of over 20% in size
Target sequence (P02791 2-175 limits assumed): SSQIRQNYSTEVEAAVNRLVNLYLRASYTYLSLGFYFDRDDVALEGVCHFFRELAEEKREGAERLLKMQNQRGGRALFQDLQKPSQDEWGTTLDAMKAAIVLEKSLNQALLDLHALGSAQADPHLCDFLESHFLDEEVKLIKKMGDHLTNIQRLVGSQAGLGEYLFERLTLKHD
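In PBS, apoferritin at 10 uM is loaded with 1-AMA from a 50% saturated solution. After 10 min of compound exposure at ambient temperature, reduced 535 nm fluorescence indicates probe displacement.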
GALK inhibitor – blocks human galactokinase activity. Potency, µM (highest dose often 57.5 µM), inactives show at the top dose activity change, negative = inhibition, actives largely listed as inhibitors. P51570. AID 1868. Purified GALK, Kinase-Glo residual ATP luminescence. 270,000 compounds, 0.007% hits; also: potency is read from the fitted curve at half-maximal effect
Target sequence (P51570 whole entry, looked up): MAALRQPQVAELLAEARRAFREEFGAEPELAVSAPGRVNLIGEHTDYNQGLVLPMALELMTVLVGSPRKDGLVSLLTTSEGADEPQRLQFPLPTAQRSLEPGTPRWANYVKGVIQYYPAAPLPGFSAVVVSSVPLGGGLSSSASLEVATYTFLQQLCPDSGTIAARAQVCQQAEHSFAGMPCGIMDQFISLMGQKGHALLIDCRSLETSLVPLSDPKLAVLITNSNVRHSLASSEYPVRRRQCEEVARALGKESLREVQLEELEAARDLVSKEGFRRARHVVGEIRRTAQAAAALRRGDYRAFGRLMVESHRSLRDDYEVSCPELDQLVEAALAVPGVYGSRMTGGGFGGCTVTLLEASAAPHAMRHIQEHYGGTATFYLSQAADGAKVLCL
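Human GALK (5 nM) with 35 uM ATP and 100 uM galactose in 20 mM HEPES pH 8.0, 5 mM MgCl2, 60 mM NaCl, 1 mM DTT, 0.01% BSA. After 1 h at room temperature, leftover ATP was read by Kinase-Glo Plus luminescence.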
KDM4E inh – JMJD2E (human) inhibition; 230,000 compounds, 1.6% hits; B2RXH2; JMJD2E catalytic domain, FDH-coupled NADH fluorescence (FDH is formaldehyde dehydrogenase); Potency, µM (highest dose often 57.1 µM), for inactives: top-dose activity change, negative = inhibition, most hits filed as inhibitors; active = well fitted inhibition curve with a large enough effect, not every such curve was filed as active; inconclusive = small, poorly fitted or top-dose-only effect, or another doubt; inactive = no such curve, though single readings can be large or run the other way;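 also: potency is read from the fitted curve at half-maximal effect; 0% = wells with enzyme and -100% = buffer wells without enzyme; nearly all actives have a fitted effect of over 50% in size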
Six1-Eya2 inh – Six1/Eya2 interaction inhibition. activity change, % (concentration not given with the values). AlphaScreen GST-Six1/His-Eya2 binding, biochemical; active compounds read low. Q15475+O00167. AID 651725. 360,000 compounds, 0.56% hits; in the data active = activity change below about -65%; inconclusive = mostly about -30% to -63%
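Compounds are tested against tagged Six1 and Eya2 proteins bridged by glutathione donor and nickel acceptor beads; after a one-hour incubation at 37 °C without light, AlphaScreen emission is recorded.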
CtBP-E1A inh – blocks the CtBP interaction with E1A. AlphaScreen GST-E1A/His-CtBP binding, 1536-well; active compounds read low. activity change, % (concentration not given with the values). 340,000 compounds, 0.49% hits; in the data active = activity change below about -65%; inconclusive = mostly about -30% to -63%
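Steps: dispense buffer (Tris pH 8.0, NaCl 300 mM, TCEP 1 mM, BSA, Tween 20); add 5X protein mix (GST-E1A, His-CtBP, 125 nM each); pin 23 nL compound; 2 h at 37 °C, dark; add 5X beads (50 ug/mL); 1 h; read.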
* hit, by the source's call; [ ] = dose if it differs, or a comment. Unless noted, calls follow the shape of the dose curve; as a rule, active = well fitted curve in the direction sought with a large enough effect; inconclusive = small, poorly fitted or top-dose-only effect, or another doubt; inactive = no such curve, though single readings can be large; an effect the other way counts as inactive or inconclusive. Unless noted, % is scaled to controls: 0 for no effect and ±100 for the full control effect.

Results for CC1(C)CC(=O)C(N=Nc2ccc(C(F)(F)F)cc2[N+](=O)[O-])=C(O)C1 ?
Eya2 inh: -9%; Anesthetic bind: 4%; GALK inhibitor: 2%; KDM4E inh: 13µM*; Six1-Eya2 inh: -10; CtBP-E1A inh: -7

How did Cc1ccc2oc(C(=O)Nc3sc4c(c3C(=O)NCc3cccnc3)CCCC4)cc(=O)c2c1 do in these assays?
Anesthetic bind: -3%

How did COc1ccc(C(=O)Nc2nc3ccc(OC)cc3s2)cc1 do in these assays?
Eya2 inh: 3%; Anesthetic bind: -1%; GALK inhibitor: 0%; Six1-Eya2 inh: inconclusive; CtBP-E1A inh: -72*

How did N#Cc1nc(-c2cccc3ccccc23)oc1NCC#CCOC(=O)c1cccs1 do in these assays?
Eya2 inh: -32%

What do the screens show for `COc1ccc(CC(N)c2csc(Nc3cc(NCc4ccco4)ncn3)n2)cc1` (stereo not given)?
Six1-Eya2 inh: -65*; CtBP-E1A inh: -74*

Results for CC#CC(=O)Nc1cc2c(Nc3ccc(F)c(Cl)c3)ncnc2cn1 ?
Anesthetic bind: -11%

How did O=c1c2ccccc2nc2ccc(NCc3ccco3)nn12 do in these assays?
Eya2 inh: -7%; Anesthetic bind: -4%; GALK inhibitor: -1%; KDM4E inh: inconclusive; Six1-Eya2 inh: -69*; CtBP-E1A inh: -81*

How did CCOc1ccc(/C=C/C(=O)c2cc(Br)ccc(=O)c2O)cc1 do in these assays?
Eya2 inh: 1%; Anesthetic bind: -20%; GALK inhibitor: 0%; KDM4E inh: 32µM*; Six1-Eya2 inh: -20; CtBP-E1A inh: 10

Results for Cc1cc(/C=C2/NC(=S)NC2=O)c(C)n1-c1cccnc1 ?
Eya2 inh: -4%; Anesthetic bind: -15%; GALK inhibitor: -1%; KDM4E inh: -15%; Six1-Eya2 inh: -2; CtBP-E1A inh: -11

Results for CCCCC(=O)NC(c1ccc(N(C)C)cc1)c1ccc2cccnc2c1O (stereo not given) ?
Eya2 inh: -22%; Anesthetic bind: -16%; GALK inhibitor: -5%; Six1-Eya2 inh: -70*; CtBP-E1A inh: -91*

Results for Cc1c(-c2ccc(Cl)cc2)c(=O)oc2c(CN3CCN(CCO)CC3)c(O)ccc12 ?
Anesthetic bind: 448%

Results for Cc1nnc2sc(SCC(=O)Nc3ccc(Br)cc3)nn2c1=O ?
Eya2 inh: 13%; Anesthetic bind: -5%; GALK inhibitor: 0%; KDM4E inh: 7%; Six1-Eya2 inh: -87*; CtBP-E1A inh: 15

How did Cc1ccc(-n2c(C)cc(/C=N/NC(=O)CC3(C)OCCO3)c2C)c(C)c1 do in these assays?
Eya2 inh: -2%; Anesthetic bind: -2%; GALK inhibitor: 0%; KDM4E inh: -29%; Six1-Eya2 inh: -5; CtBP-E1A inh: -5

Results for COc1cc(OC)cc(-c2nnc3n2N=C(c2c(OC)cccc2OC)CS3)c1 ?
Anesthetic bind: -16%

Results for COc1ccc(O)c(/C=N/NC(=O)c2cccc(N3CCCC3=O)c2)c1 ?
Eya2 inh: 0%; Anesthetic bind: -1%; GALK inhibitor: 1%; Six1-Eya2 inh: inconclusive; CtBP-E1A inh: inconclusive

How did O=C1CSC(=S)N1c1ccc(F)cc1 do in these assays?
Eya2 inh: -8%; Anesthetic bind: -8%; GALK inhibitor: -2%

What do the screens show for `CC(C)(C)c1nnc(N/N=C/c2ccccc2O)n(N)c1=O`?
Eya2 inh: -11%; Anesthetic bind: -3%; GALK inhibitor: 0%; KDM4E inh: 28µM*; Six1-Eya2 inh: -91*; CtBP-E1A inh: -2

How did CCC(C)CCCCC(=O)NC(CCN)C(=O)NC(C(=O)NC(CCN)C(=O)NC1CCNC(=O)C(C(C)O)NC(=O)C(CCN)NC(=O)C(CCN)NC(=O)C(CC(C)C)NC(=O)C(Cc2ccccc2)NC(=O)C(CCN)NC1=O)C(C)O (stereo not given) do in these assays?
Anesthetic bind: -17%; KDM4E inh: -10%

What do the screens show for `C/C(=N/NC(=O)c1cc(-c2cccc([N+](=O)[O-])c2)n[nH]1)c1cccc(O)c1`?
Eya2 inh: 3%; Anesthetic bind: -1%; GALK inhibitor: -2%; KDM4E inh: 2%; Six1-Eya2 inh: -19

What do the screens show for `CCCCCCN1CCN(C2CN(Cc3ccccc3)S(=O)(=O)C2)CC1` (stereo not given)?
Six1-Eya2 inh: -1; CtBP-E1A inh: 0

Results for Cc1cc(C)n2nc(SCC(=O)Nc3cc(Cl)ccc3C)nc2n1 ?
Anesthetic bind: 3%

How did Cc1nc2sc3c(c2c(=O)n1N)CCC3 do in these assays?
Eya2 inh: -3%; Anesthetic bind: -10%; GALK inhibitor: -2%; KDM4E inh: -1%; Six1-Eya2 inh: -2; CtBP-E1A inh: -6

What do the screens show for `CCN(CC)c1ccc(Nc2nc(N3CCOCC3)c3ccccc3n2)cc1`?
Eya2 inh: -12%; Anesthetic bind: inconclusive; GALK inhibitor: 0%; KDM4E inh: -13%; Six1-Eya2 inh: -81*; CtBP-E1A inh: -78*

What do the screens show for `S=C(NC1CCCC1)N1CCN(c2ccccn2)CC1`?
Eya2 inh: -2%; Anesthetic bind: -3%; GALK inhibitor: 0%; KDM4E inh: inconclusive; Six1-Eya2 inh: -1; CtBP-E1A inh: -2

Results for CCN(CC)C(=O)c1sc2nc(-c3ccncc3)[nH]c(=O)c2c1C ?
Eya2 inh: -6%; Anesthetic bind: -10%; GALK inhibitor: 2%; KDM4E inh: inconclusive; Six1-Eya2 inh: 0; CtBP-E1A inh: 5

Results for CSCCC(=O)Nc1nc(-c2ccccn2)cs1 ?
Eya2 inh: 12%; Anesthetic bind: -5%; GALK inhibitor: 1%; KDM4E inh: inconclusive; Six1-Eya2 inh: -71*; CtBP-E1A inh: -4

What do the screens show for `O=c1c(-c2cccc([N+](=O)[O-])c2)[n+]([O-])c2ccccc2n1O`?
Eya2 inh: -8%; Anesthetic bind: 0%; GALK inhibitor: -2%; KDM4E inh: 22µM*; Six1-Eya2 inh: 2; CtBP-E1A inh: 2

Results for CC(C)C1NC(=O)[C@H](CCCCN)NC(=O)[C@@H](Cc2c[nH]c3ccccc23)NC(=O)[C@H](Cc2ccc(O)cc2)NC(=O)[C@H](C)N(C)C(=O)[C@H](Cc2ccccc2)NC1=O (stereo not given in full) ?
KDM4E inh: 7%

How did Cc1c(CCC(=O)N[C@@H](C)C(=O)O)c(=O)oc2cc3occ(-c4ccccc4)c3cc12 do in these assays?
Eya2 inh: -7%; Anesthetic bind: -8%; GALK inhibitor: 0%; Six1-Eya2 inh: inconclusive; CtBP-E1A inh: -77*

Results for OCC[C@@H]1C[C@H](O)[C@@H](O)[C@]2(OCCc3ccccc32)O1 ?
Eya2 inh: 7%; Anesthetic bind: -5%; Six1-Eya2 inh: -83*; CtBP-E1A inh: 10

How did CCCS(=O)(=O)NC(=O)C1(C)CCN(C(=O)c2ccccc2C(F)(F)F)C1 (stereo not given) do in these assays?
Six1-Eya2 inh: 5; CtBP-E1A inh: 7

What do the screens show for `Nc1ccccc1Nc1cc(-c2ccccc2)[nH]n1`?
Eya2 inh: -6%; Anesthetic bind: -17%; GALK inhibitor: 10%; KDM4E inh: 20µM*; Six1-Eya2 inh: -8; CtBP-E1A inh: -1
